This note sets out measurements from PubChem BioAssay (Tox21).

Results filed as inconclusive are left out. Entries that show only a call come without a potency. Activity calls are given as the source filed them. The call rests on the fitted dose curve; in most records, active means well fitted curve in the direction sought with a large enough effect in the repeat runs; inconclusive means weak or mixed curves; inactive means no such curve, though single readings can be large; an effect the other way counts as inactive or inconclusive.

One experiment in a line: qHTS RealTime-Glo MT Cell Viability Assay in HEK293 cells - 8 hour (AID 1224887). Further: top concentration of the series differs between compounds; nearly all actives have a fitted effect of over 50% in size. The note with it: RealTime-Glo luminescence; series mostly up to 76.8 µM. The gist of the method: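 Cells were seeded together with NanoLuc luciferase and a prosubstrate that viable cells reduce to a luciferase substrate. After a 5 h incubation at 37 C/5% CO2, compounds were added and luminescence was measured repeatedly during 40 h of treatment.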
Turning to `O=Cc1cccc([N+](=O)[O-])c1`, the Potency result was “inactive”. For `CC/C=C\CC/C=C/C(OCC)OCC`, the Potency result is “inactive”. On the same count and under the same terms, then `CCCCCSCCCCC`, with “inactive”; and `CCOC(=O)CC(C)=O`, with “inactive”; and `Cn1cc(S(C)=O)c(=O)c2ccc(F)cc21` (stereo not drawn), with “inactive”. For the compound `CC(C)CCCC(C)N` (stereo not drawn), the Potency entry is “inactive”. On the same count and under the same terms, then `COC(=O)c1ccc(C)cc1C1=NC(C)(C(C)C)C(=O)N1` (stereo not drawn), with “inactive”; and `CC(C)(O)C(=O)c1ccccc1`, with “inactive”. `N#Cc1ccc(C2CCCc3cncn32)cc1` (stereo not drawn): the Potency result is “inactive”.

As to `C[C@@H]1CCN(C(=O)[C@H](CCCN=C(N)N)NS(=O)(=O)c2cccc3c2NC[C@H](C)C3)[C@@H](C(=O)O)C1`, the Potency entry is “inactive”.

A further experiment can be described thus: A CellTox Green Cytotoxicity Assay to monitor cytotoxicity in HEK293 cells - 16 hour (AID 1224888). Further: nearly all actives have a fitted effect of over 35% in size. The conditions noted are these: CellTox Green fluorescence; series mostly up to 76.8 µM. The gist of the method: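 Nonlytic real-time cytotoxicity: HEK293 + CellTox Green reagent plated, 5 h preincubation, pintool compound addition (23 nL in DMSO), 37 C for 40 h, fluorescence measured at successive time points.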
On to `O=C(O)CNC(=O)c1ccc([N+](=O)[O-])cc1`, for which the Potency entry was “inactive”. Still for that read-out and setting: the result for `CCCN1CCCC[C@H]1C(=O)Nc1c(C)cccc1C` reads “inactive”; that for `COc1nc(N)nc2c1ncn2[C@@H]1O[C@H](CO)[C@@H](O)[C@@H]1O`, “inactive”; that for `C1OCOCO1`, “inactive”.

Consider `CCS(=O)(=O)c1ccc(OC)c(C(=O)OC)c1`, for which the Potency entry is “inactive”. Same read-out and setting: then `N=C(N)c1ccccc1`, with “inactive”; and `CN1C(=O)N(C)C(O)C1O` (stereo not drawn), with “inactive”.

Take `CC(C)NC(=O)NC(C)C`: the Potency entry is “inactive”. With `Brc1c(NC2=NCCN2)ccc2nccnc12`, the Potency entry was “inactive”. As for `CN(C(=O)c1c(O)c2ccccc2n(C)c1=O)c1ccccc1`, the Potency entry was “inactive”. `CC(C)NCCCC1(C(N)=O)c2ccccc2-c2ccccc21`: the Potency entry was “inactive”. Same read-out and setting: then `CC(NC(CCc1ccccc1)C(=O)O)C(=O)N1C(=O)N(C)CC1C(=O)O` (stereo not drawn), with “inactive”; and `O=Cc1cccc([N+](=O)[O-])c1`, with “inactive”. Regarding `CC/C=C\CC/C=C/C(OCC)OCC`, the Potency entry is “inactive”. As to `CCCCCSCCCCC`, the Potency result is “inactive”. For the compound `CCOC(=O)CC(C)=O`, the Potency entry is “inactive”.

On to `Cn1cc(S(C)=O)c(=O)c2ccc(F)cc21` (stereo not drawn), for which the Potency result was “inactive”. Consider `CC(C)CCCC(C)N` (stereo not drawn), for which the Potency result is “inactive”.

With `COC(=O)c1ccc(C)cc1C1=NC(C)(C(C)C)C(=O)N1` (stereo not drawn), the Potency entry was “inactive”. Still for that read-out and setting: the result for `N#Cc1ccc(C2CCCc3cncn32)cc1` (stereo not drawn) reads “inactive”; that for `C[C@@H]1CCN(C(=O)[C@H](CCCN=C(N)N)NS(=O)(=O)c2cccc3c2NC[C@H](C)C3)[C@@H](C(=O)O)C1`, “inactive”.

The nature of another experiment: qHTS RealTime-Glo MT Cell Viability Assay in HepG2 cells - 0 hour (AID 1224889). Further: nearly all actives have a fitted effect of over 50% in size. The note with it: RealTime-Glo luminescence; series mostly up to 76.8 µM. Summed up:
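Luminescence read-out: viable HepG2 cells reduce a prosubstrate to a NanoLuc substrate, giving a signal proportional to live cell number. Reads taken at 0, 8, 16, 24, 32 and 40 h of compound exposure at 37 C.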
For `NC(CSCC(=O)O)C(=O)O` (stereo not drawn), the Potency entry was “inactive”. On the same count and under the same terms, then `O=C(O)CNC(=O)c1ccc([N+](=O)[O-])cc1`, with “inactive”. As for `N=C(N)c1ccc(OCCCOc2ccc(C(=N)N)cc2)cc1`, the Potency entry was “inactive”. Consider `CCCCCCCCCCCCCCCCC`, for which the Potency result was “inactive”. `CN(C)CCCNCCCN(C)C`: the Potency result is “inactive”. As to `COc1ccc2c(c1)c(CC(=O)OCC(=O)O)c(C)n2C(=O)c1ccc(Cl)cc1`, the Potency result was “inactive”. Take `CCCCOCCOCCOCCCC`: the Potency result was “inactive”. `COC(C)(C)CCCC(C)CC=O` (stereo not drawn): the Potency entry is “inactive”. Still for that read-out and setting: the result for `CCCN1CCCC[C@H]1C(=O)Nc1c(C)cccc1C` reads “inactive”; that for `O=C(O)CCCl`, “inactive”; that for `COc1nc(N)nc2c1ncn2[C@@H]1O[C@H](CO)[C@@H](O)[C@@H]1O`, “inactive”. On the same count and under the same terms, the result for `C1OCOCO1` reads “inactive”; that for `Cc1cc2c(cc1S(N)(=O)=O)S(=O)(=O)CCC2`, “inactive”. Regarding `O=c1n(CCO)c(=O)n(CCO)c(=O)n1CCO`, the Potency entry is “inactive”. On to `CCCCCCCCCCCCN(CCCCCCCCCCCC)CCCCCCCCCCCC`, for which the Potency result is “inactive”. Still for that read-out and setting: then `N=C(N)c1ccccc1`, with “inactive”; and `Brc1c(NC2=NCCN2)ccc2nccnc12`, with “inactive”; and `C=C(C)C(=O)OCCCCCCCC(C)C`, with “inactive”.

With `CCOC(=O)[C@H](CCc1ccccc1)N[C@@H](C)C(=O)N1[C@H](C(=O)O)C[C@@H]2CCC[C@@H]21`, the Potency entry is “inactive”. `CC(C)CCCC(C)N` (stereo not drawn): the Potency result is “inactive”.

Take `COC(=O)c1ccc(C)cc1C1=NC(C)(C(C)C)C(=O)N1` (stereo not drawn): the Potency result is “inactive”. Same read-out and setting: then `CC(C)(O)C(=O)c1ccccc1`, with “inactive”.
